Several values for one entry are separate records, joined by “and”; a condition that tells them apart may be missing. Equal values may be shown once. Compounds without any hit were thinned out: in the full panel of roughly 83,000, 20% have a hit.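 Each cell line was grown in a 96-well plate and treated with one concentration of compound for 48 hours. Values below 10 were considered active.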 Activity calls are given as the source filed them.
system: TK-10 renal; assay: NCI-60 one-dose screen, 48 h (100 = growth as untreated, 0 = no growth, -100 = all killed); conditions: 10 µM unless noted

Compound	growth
Cn1c(-c2ccccc2)cc(=O)cc1-c1ccccc1	91.5% (inactive)
O=C1C2=C(Nc3cc(Cl)ccc3N2)OC1c1c[nH]c2ccc(COc3ccccc3)cc12 (centres undefined)	71.6% (inactive)
COc1ccc(S(=O)(=O)c2ccc(F)cc2)cc1	95.4% (inactive)
CCOP(=O)(OCC)/C(C#N)=C/c1c(C)[nH]c2ccccc12	93.2% (inactive)
COc1ccc(CCNC(=S)NN)cc1OC	120% (inactive)
CS(=O)(=O)OCC1NC(=O)C(COS(C)(=O)=O)NC1=O (centres undefined)	130% (inactive) and 138% (inactive)
COc1cc(NCCCCCCCNC(C)C)c2nccc(C)c2c1	90.3% (inactive) and 67.6% (inactive)
N=c1sc2ccccc2n1CC(=O)O	96.9% (inactive)
O=C1C=CC(=O)N1Cc1ccco1	94.4% (inactive)
N=C(N)N1CCc2ccccc2C1	106% (inactive) and 110% (inactive)
Cc1ccc(C(=O)c2ccc(C)cc2)cc1	101% (inactive) and 96.5% (inactive)
COC(=O)c1ccccc1Cl	97.1% (inactive)
O=C(Nc1ccccc1)OCC(CN1CCCCC1)OC(=O)Nc1ccccc1 (centres undefined)	93.2% (inactive) and 104% (inactive)
N=C(N=C(N)N)N1CCOCC1	103% (inactive) and 97.9% (inactive)
Cc1cc2nc3ccc(=[N+](C)C)cc-3sc2cc1N	-12.3% (active) and 14.7% (inactive)
O=C1C=CC(n2cc(F)c(=O)[nH]c2=O)O1 (centres undefined)	75.7% (inactive)
O=C1CCC(=O)N1CC1CC2CCC1C2 (centres undefined)	94.4% (inactive) and 83.7% (inactive)
NCCSSC/C=C\CSSCCN	107% (inactive)
COC(=O)c1nc(N)nc(C(=O)OC)c1C(=O)c1cccc2ccccc12	97.5% (inactive)
COc1ccc(COC=O)cc1	103% (inactive)

Compound	growth
CCCCNC(=O)c1ccccc1C	97.5% (inactive)
CC(=O)c1cccc(OC(=O)c2ccccc2)c1	106% (inactive)
CCNC1=CC(=O)c2ncccc2C1=O	83.6% (inactive)
O=C(/C=C/C=C/c1ccc2c(c1)OCO2)N1CCCCC1	157% (inactive) and 175% (inactive)
CCN(CC)Cc1cc2[nH]c3c4ccc(Cl)cc4ncc3c2cc1OC	123% (inactive) and 89.8% (inactive)
C/C=C/C(=O)OCCCCCCCCCCCC	92.8% (inactive)
COc1ccc(CCn2cnn3c(=O)c4ccccc4nc3c2=O)cc1OC	114% (inactive) and 106% (inactive)
N#Cc1c[nH]n2ccnc12	103% (inactive)
NC1=NC(c2ccccc2)N=C(Nc2ccccc2)N1 (centres undefined)	94% (inactive) and 102% (inactive)
Cc1nc(Nc2ccc(Cl)cc2)c2cnn(-c3ccccc3)c2n1	95.4% (inactive)
CC(C)(C)C1=CC(=O)C(C(C)(C)C)=CC1=O	102% (inactive) and 94.6% (inactive)
CC1(C)OC(=O)C(=Cc2ccc(C#N)cc2)C(=O)O1	98.3% (inactive) and 101% (inactive)
COC(=O)CCOc1ccccc1	108% (inactive)
Cc1cc(-c2ccc(N=Nc3c(C)nn(-c4ccc(S(=O)(=O)O)cc4)c3O)c(C)c2)ccc1N=Nc1ccc(O)c(C(=O)O)c1	141% (inactive)
OCc1ccccc1F	107% (inactive)
O=C(O)c1cc(=O)[nH]c(=O)[nH]1	106% (inactive) and 135% (inactive)
O=C(O)c1cccc(Br)c1	108% (inactive) and 93.6% (inactive)
CCN(CC)C(CC(=O)c1ccccc1)C(=O)c1ccccc1 (centres undefined)	70.2% (inactive)
O=S(=O)(O)c1ccc2cc(O)ccc2c1	99.7% (inactive)

From PubChem BioAssay (NCI)
